According to PubChem BioAssay AID504803 (The Scripps Research Institute Molecular Screening Center, 2011):
Hit rate of the full screen: of about 340,000 compounds, about 1,700 (0.5%) were called active. What follows is part of a selection rich in actives, with near analogues and random picks from the rest. Unmarked numbers belong to inactive results. Cut-off read from the data, not from the text of the source: active = inhibition above about 36%; inactive = the rest.

What follows are molecules tested against Serine protease HTRA1 (Homo sapiens) (UniProt Q92743) (assay: HTRA1 serine protease inhibitors, primary screen, biochemical, fluorescence polarization, HTS (AID 504803;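 note: 0% = enzyme with DMSO and 100% = wells lacking enzyme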)). Conditions: recombinant HTRA1, FP-rhodamine activity-based probe, at 5.96 µM, stronger effect = higher value.
Serine protease HTRA1 (Homo sapiens), sequence (Q92743 whole entry, looked up): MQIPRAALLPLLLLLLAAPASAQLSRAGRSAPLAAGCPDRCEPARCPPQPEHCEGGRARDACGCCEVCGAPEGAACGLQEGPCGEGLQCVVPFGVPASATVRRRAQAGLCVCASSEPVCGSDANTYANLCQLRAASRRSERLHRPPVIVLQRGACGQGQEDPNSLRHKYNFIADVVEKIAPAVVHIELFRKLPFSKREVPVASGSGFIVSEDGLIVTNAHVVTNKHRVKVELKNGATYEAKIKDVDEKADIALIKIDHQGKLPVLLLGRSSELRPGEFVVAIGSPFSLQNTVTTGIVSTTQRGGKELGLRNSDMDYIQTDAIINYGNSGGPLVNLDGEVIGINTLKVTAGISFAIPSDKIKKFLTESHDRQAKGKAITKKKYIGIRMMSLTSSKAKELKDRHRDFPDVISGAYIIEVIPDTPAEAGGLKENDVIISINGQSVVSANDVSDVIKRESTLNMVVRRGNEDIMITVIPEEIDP

Compound	inhibition
COc1ccc(/C=C/C(=O)c2cc(Br)ccc(=O)c2O)cc1	61% (active)
COc1ccc(S(=O)(=O)N(C)C[C@H]2OCc3cnnn3CCCC(=O)N([C@H](C)CO)C[C@H]2C)cc1	0.5%
COc1cccc(OC)c1C(=O)Nc1nnc(C(C)C)s1	-2.63%
CCCN(CCC)C(=O)C1c2ccccc2Oc2ccccc21	38.1% (active)
COc1cc(C)c(CN2CCN(C(=O)CCC(=O)c3ccc(C)s3)CC2)cc1OC	6.95%
O=C(NCCN1CCOCC1)c1ccc2c(c1)N(Cc1cccc(Cl)c1)C(=O)c1ccccc1S2(=O)=O	-8.45%
Cc1cc(C(=O)OCC(=O)N2c3ccccc3NC(=O)C2(C)C)c(C)n1-c1ccccc1	-25.2%
CCn1c(SCC(=O)N/N=C/c2ccncc2)nc2ccccc21	4.65%
O=c1[nH]c(/C=C/c2cccc(Br)c2)nc2ccccc12	-1.32%
CCCc1ccc(S(=O)(=O)N2CCN(C(=O)c3cc(C)on3)CC2)cc1	-2.05%
O=NN(CCCl)C(=O)NCCc1cccc[n+]1[O-]	1.62%
CC(C)CC1C(=O)N(Cc2cn(CC3CCCCC3)nn2)CCS(=O)(=O)N1Cc1ccc(-c2ccc(Cl)cc2)cc1 (stereo not drawn)	-45.3%
CN(C)c1ccc(N/C=C/C(=O)C(F)(F)F)cc1	38.7% (active)
O=C(NCCS(=O)(=O)N1CCN(c2ccccc2)CC1)c1cc(=O)c2ccccc2o1	1.65%
CCOc1ccc(CCNC(=O)COC(=O)c2ccc(C)c(S(=O)(=O)N3CCOCC3)c2)cc1OCC	-2.04%
CCN(CC)c1ccc(/C=N/NC(=O)c2cnccn2)c(O)c1	11.4%
CC1CCN(C(=O)CSc2nnc(-c3ccco3)n2N)CC1	2.17%
C[C@H]1CN([C@@H](C)CO)C(=O)CCCn2cc(nn2)CO[C@@H]1CN(C)S(=O)(=O)c1ccc(-c2ccccc2)cc1	-3.19%
CCOC(=O)C1Nc2ccc(C(F)(F)F)cc2C2C=CCC12 (stereo not drawn)	41.7% (active)
CC1CCCN(CC(O)COCc2ccccc2)C1 (stereo not drawn)	1.82%
CC(C)CCC(=O)Nc1cc(S(=O)(=O)N2CCOCC2)ccc1N1CCCC1	-0.61%
NS(=O)(=O)c1ccc(CNC(=O)c2cc(S(=O)(=O)N3CCOCC3)ccc2N2CCCC2)cc1	0.13%
CC1CCCC(C)N1C(=O)COC(=O)c1ccccc1C(=O)c1ccccc1 (stereo not drawn)	0.04%
